Test results from the supplement of paper PMC6555819.

These sequences were tested on PPARg:RXRa IVT, anti-PPARg (NR concentration 270 nM, RXRa partner concentration 90 nM) (assay: PBM binding z-score (relative to random genomic background probes); higher = stronger binding; sequences stand for … in GC…GCGATTGACAGCGTAGAATGAAGG).
How it was run: (§1)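 On custom Agilent 4×180K arrays, double-stranded probes with 34-nt variable regions carried direct-repeat seeds, single-nucleotide variants, half-site ablations or random human genomic background. Ligand-free nuclear receptor dimers were applied for 1 h, and binding was read with antibodies against each partner (one per run). Binding z-scores come from regression-normalized fluorescence, with the random background probes as reference.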

Sequence | PBM binding z-score
TTACCAACGTGAAAGGTCGTTGATGCACGCCTTG | 1.04
CCTACTGCGCCACGAAAGGTCATTGATTCAGTGA | 1.65
TCATATAGGTAAACGTGAAAGTCGAACGATATGA | 2.6
GGAACGAGGGCAAAGTTGATAGCATCTGTCGACG | 4.32
CCTAGCAGGCCAATCTGGGTGACTCAAGGCTTGA | 3.53
TCTGCTGGGTCAGTTGGTCAGCTAACGAGCTGCC | 2.74
CCTACTAGGTCATGGTCAGCTAATCTACAGTATG | 7.42
TCTGTTAGTTGAAGGGCAACCGACGAGTCCGTTT | 1.1
TCGGCTAGGTCAACGATGGTCAGCTAATCTGCTA | 3.06
AGAATGAGGTTAATAAGATCAGGGAATTGCGGTC | 2.89
AGAACGAGGGCAATGAGTTGATAGTACGGGTGGC | 2.4
AGTCAAAGTTCATCTAGGGAACGTAAGATATGCT | 2.78
ATAACGAGGGCACGCTGAGTTGATAGCAGAGTAG | 4.09
ATCTGTAGGTAACCAAGTTCAGTGAATGCCGAAC | 2.55
AGAACGAGGGCACGCTGAGTTGAGAGCAGAGTAG | 3.68
CTCGAAAGGTCGTGCTGAGGTGAGTATACCAAAC | 1.96
CAAACTAGGTCCAGAGGTCAAAGTCCGCTTCCCG | 3.98
CGTCCAAGGTCAAAGGTCAGTGACGAGATGACGG | 5.8
GGAACGAGGGCAAAGTTGATAGAATCTGTCGACG | 4.36
TCTTGTAGATCAATAGAGGATAAGAAAGTGCGCT | 0.366

Sequence | PBM binding z-score
CGAACCAGGTCAAGGACAGTGAATCTCCGCACGC | 5.44
CCGGCTAGGTCATGGTCAGCTAATCTACAGTATG | 2.65
ATACCAAGGTGCTCGTGAGGTCGTTGATACTAAC | 0.0535
CCAACTAGGTCAAGGACAGTGAATCTCCGCACGC | 7.55
GTAACGAGGGCAAGTTGATAGCAGAGTTTGATGG | 3.09
TCTGCTAGGTCAGTTGGACAGCTAACGAGCTGCC | 2.83
AGTCAAAGCTCAGGACGAGGTAACGTAAAGCACG | -0.0403
ACGTACGGGTCAACGAGGTTATAGCACGCGTATA | 2.92
CCTTACGGGTCACTGACAGGTTAGAGCATTTGGA | 3.63
CGAACTAGGTCATCCAGGACAGTCAATACATTGA | 8.35
CAAACTAGGCCAAAGGTCAAAGTCGAGCCAACCA | 7.78
CGTCCAAGGTCAATGTCAGTGAAAGAGACTCGAA | 3.14
TCTATTACTTGAAGGGCAACCGACGAGTCCGTTT | 0.782
TCTTGTAGATCAACAGGAGGTTAAGAACGATCGA | 0.594
TCATATAGGTAAATGCTAGGTGAAAGTCCGATCT | 2.74
TCTAGTTGGTCACGGAGGTCACACAAGACGGGTA | 4.34
CGAACTAGGTCATCCAAGACAGTGAATACATTGA | 8.19
TCTTATAGATCAACAGGAGGTTAAGAAAGATCGA | 0.332
CGAACTAGGTCAGAACAGGAAAGTGAAGGATGAT | 6.78
ATATGTAGGTTATCGCGTCATTCAGTTTGCGCAT | 6.92

Each sequence was assayed on PPARg DBDmut:RXRa IVT, anti-PPARg (DBD mutation: PPARg1 K132A/R137A, NR concentration 270 nM, RXRa partner concentration 90 nM) in the same assay as above.
How it was run: as §1

Sequence | PBM binding z-score
TTACCAACGTGAAAGGTCGTTGATGCACGCCTTG | 0.702
CCTACTGCGCCACGAAAGGTCATTGATTCAGTGA | 1.03
TCATATAGGTAAACGTGAAAGTCGAACGATATGA | 1.4
GGAACGAGGGCAAAGTTGATAGCATCTGTCGACG | 0.506
CCTAGCAGGCCAATCTGGGTGACTCAAGGCTTGA | -0.721
TCTGCTGGGTCAGTTGGTCAGCTAACGAGCTGCC | 0.569
CCTACTAGGTCATGGTCAGCTAATCTACAGTATG | 2.12
TCTGTTAGTTGAAGGGCAACCGACGAGTCCGTTT | 0.429
TCGGCTAGGTCAACGATGGTCAGCTAATCTGCTA | -0.836
AGAATGAGGTTAATAAGATCAGGGAATTGCGGTC | 0.759
AGAACGAGGGCAATGAGTTGATAGTACGGGTGGC | -0.466
AGTCAAAGTTCATCTAGGGAACGTAAGATATGCT | 1.05
ATAACGAGGGCACGCTGAGTTGATAGCAGAGTAG | 1.98
ATCTGTAGGTAACCAAGTTCAGTGAATGCCGAAC | -0.123
AGAACGAGGGCACGCTGAGTTGAGAGCAGAGTAG | 0.22
CTCGAAAGGTCGTGCTGAGGTGAGTATACCAAAC | 0.22
CAAACTAGGTCCAGAGGTCAAAGTCCGCTTCCCG | 0.89
CGTCCAAGGTCAAAGGTCAGTGACGAGATGACGG | 1.24
GGAACGAGGGCAAAGTTGATAGAATCTGTCGACG | 0.353
TCTTGTAGATCAATAGAGGATAAGAAAGTGCGCT | 0.6

Sequence | PBM binding z-score
CGAACCAGGTCAAGGACAGTGAATCTCCGCACGC | 0.626
CCGGCTAGGTCATGGTCAGCTAATCTACAGTATG | -0.0629
ATACCAAGGTGCTCGTGAGGTCGTTGATACTAAC | 0.246
CCAACTAGGTCAAGGACAGTGAATCTCCGCACGC | 1.93
GTAACGAGGGCAAGTTGATAGCAGAGTTTGATGG | 0.298
TCTGCTAGGTCAGTTGGACAGCTAACGAGCTGCC | 0.449
AGTCAAAGCTCAGGACGAGGTAACGTAAAGCACG | -0.126
ACGTACGGGTCAACGAGGTTATAGCACGCGTATA | 0.48
CCTTACGGGTCACTGACAGGTTAGAGCATTTGGA | 0.322
CGAACTAGGTCATCCAGGACAGTCAATACATTGA | 3.88
CAAACTAGGCCAAAGGTCAAAGTCGAGCCAACCA | 2.58
CGTCCAAGGTCAATGTCAGTGAAAGAGACTCGAA | -0.322
TCTATTACTTGAAGGGCAACCGACGAGTCCGTTT | 1.07
TCTTGTAGATCAACAGGAGGTTAAGAACGATCGA | 0.843
TCATATAGGTAAATGCTAGGTGAAAGTCCGATCT | 1.21
TCTAGTTGGTCACGGAGGTCACACAAGACGGGTA | 0.505
CGAACTAGGTCATCCAAGACAGTGAATACATTGA | 3.65
TCTTATAGATCAACAGGAGGTTAAGAAAGATCGA | 0.51
CGAACTAGGTCAGAACAGGAAAGTGAAGGATGAT | 2.1
ATATGTAGGTTATCGCGTCATTCAGTTTGCGCAT | 1.88
